This is an account of results in PubChem BioAssay (Tox21).

A number with no mark means an inactive call. Results filed as inconclusive are left out. Active and inactive are the calls of the source. Unless noted, the call rests on the fitted dose curve; in most records, active means well fitted curve in the direction sought with a large enough effect in the repeat runs; inconclusive means weak or mixed curves; inactive means no such curve, though single readings can be large; an effect the other way counts as inactive or inconclusive.

The nature of test [1]: qHTS assay to identify small molecule agonists of the estrogen receptor alpha (ER-alpha) signaling pathway in the presence of an antagonist - cell viability counter screen (AID 1259386).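 Further: series mostly up to about 92 µM; cells exposed to compounds for 22 h at 37 °C before the viability read; nearly all actives have a fitted effect of over 30% in size.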 The method in brief:
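Read-out: CellTiter-Fluor fluorescence after 1hr reagent incubation, measured in the same wells as the luciferase readout. VM7Luc4E2 cells were exposed to 15 compound concentrations with 10.0nM ICI-182,780 for 22hr at 37C.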
In general terms: In qHTS, concentration-response curves come from the screen itself.

A short description of test [2]: qHTS assay to identify small molecule antagonists of the progesterone receptor (PR) signaling pathway - cell viability counter screen (AID 1346798). Further: nearly all actives have a fitted effect of over 50% in size. Further: potency means the concentration at half of the fitted maximal effect. The method, boiled down:
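PR-UAS-bla HEK293T cells, 3,000/well in 2% charcoal-stripped FBS medium, dosed with compounds plus R5020 agonist and incubated 16 h at 37C. Viability then measured in the same wells by CellTiter-Glo luminescence after 30 min at RT.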

A short description of test [3]: qHTS assay to identify small molecule antagonists of the TGF-beta/Smad signaling pathway - cell viability counter screen (AID 1346824). Further: nearly all actives have a fitted effect of over 50% in size. The method in brief: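 SBE-bla HEK 293T cells, incubated overnight, then compound plus 0.25 ng/mL TGF-beta1 (stock added) for 5 hr at 37 C. Viability was read in the same wells by CellTiter-Glo luminescence after 30 min at room temperature.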

Test [4] in a line: qHTS assay to identify small molecule agonists of the TGF-beta/Smad signaling pathway - cell viability counter screen (AID 1346829). Further: top concentration of the series differs between compounds; nearly all actives have a fitted effect of over 45% in size. The method in brief:
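Tox21 qHTS format: SBE-bla HEK 293T cells treated with DMSO-dissolved compounds for 5 hr; CellTiter-Glo luminescence after 30 min at room temperature.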

Test [5] in a line: qHTS assay to identify small molecule agonists of the TGF-beta/Smad signaling pathway (AID 1346859; active means well fitted activation curve with a large enough effect in the signal ratio in the repeat runs, not every such curve was filed as active; the % refers to the signal ratio; further: series mostly up to about 77 µM). The method in brief:
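SBE-bla HEK293T cells plated overnight, then compound exposure for 5 h at 37 C. Beta-lactamase reporter read with LiveBLAzer B/G FRET substrate after 2 h at room temperature, fluorescence at 405 nm excitation, 460/530 nm emission.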

The target in test [6] is Thyrotropin-releasing hormone receptor (Homo sapiens) (UniProt P34981). Put plainly: qHTS assay to identify small molecule antagonists of the thyrotropin-releasing hormone receptor (TRHR) signaling pathway (AID 1346877; active means well fitted inhibition curve with a large enough effect in the repeat runs, not every such curve was filed as active; further: series mostly up to about 51 µM). The method in brief: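 HEK293/TRHR cells, 18 h, 37 °C; Ca2+ dye 2 h; cpd 5 min RT; TRH 1 nM final; fluorescence read 3 min, 1 s intervals; 15 concs, triplicate.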

The target is the same in test [7]. The experiment in a line: qHTS assay to identify small molecule agonists of the thyrotropin-releasing hormone receptor (TRHR) signaling pathway (AID 1346891; calls by dose curve; further: series mostly up to about 58 µM). The method in brief:
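HEK293 cells expressing TRHR plated 18 h at 37 C/5% CO2, calcium dye-loaded 2 h at 37 C, then compound added (agonist mode); kinetic calcium fluorescence read 3 min at 1 s intervals; 15 concentrations in triplicate.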

Test [8] can be described thus: Human pregnane X receptor (PXR) small molecule agonists, qHTS cell viability counter screen (AID 1346977). Further: nearly all actives have a fitted effect of over 50% in size. Further: potency means the concentration at half of the fitted maximal effect. The method in brief:
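PXR-Luc HepG2 cells (2,000/well, 5% charcoal-stripped FBS) preincubated 5 hr, then exposed to compounds 24 hr at 37 C. Viability read in the same wells by CellTiter-Fluor fluorescence, reagent added at 23 hr, 1 hr incubation.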

Test [9] in a line: Caspase-3/7 induction in HepG2 cells by small molecules, qHTS assay (AID 1346978). Further: nearly all actives have a fitted effect of over 15% in size. The method in brief:
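Wild-type HepG2 cells, 2,000/well, settled 5 hr at 37 C and 5% CO2, then compound-treated for 17 hr; caspase-3/7 activity read by luminescent Caspase-Glo 3/7 after 30 min at room temperature.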

Test [10] is described as follows: Caspase-3/7 induction in CHO-K1 cells by small molecules, qHTS cell viability counter screen (AID 1346979). Further: nearly all actives have a fitted effect of over 35% in size. Further: potency means the concentration at half of the fitted maximal effect. The method, boiled down: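 Wild-type CHO-K1 cells (1,500/well) treated with compound after 5 h plating; after 16 h at 37C, viability read as CellTiter-Fluor fluorescence following 1 h reagent incubation, in the same wells as the caspase read.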
Test [11] in a line: Caspase-3/7 induction in CHO-K1 cells by small molecules, qHTS assay (AID 1346980). Further: nearly all actives have a fitted effect of over 15% in size. The method in brief: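 Wild-type CHO-K1 cells exposed to compounds for 17hr at 37 C, 5% CO2. Caspase-3/7 activity then measured by Caspase-Glo 3/7 luminescence after 30min at room temperature.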
Test [12] can be described thus: Caspase-3/7 induction in HepG2 cells by small molecules, qHTS cell viability counter screen (AID 1346981). Further: series mostly up to about 92 µM; nearly all actives have a fitted effect of over 30% in size. The method in brief: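 Fluorescence read-out of live-cell protease activity (CellTiter-Fluor) after 1 hr with reagent. This was measured in the same wells as the caspase-3/7 luminescence, on HepG2 cells exposed to DMSO-dissolved compounds for 16 hr at 37 C.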

Test [13] deals with Nuclear receptor subfamily 1 group I member 2 (Homo sapiens) (UniProt O75469). Put plainly: Human pregnane X receptor (PXR) small molecule agonists, qHTS assay (AID 1346982). Further: nearly all actives have a fitted effect of over 35% in size. Further: potency means the concentration at half of the fitted maximal effect. The method in brief: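 HepG2 PXR-Luc reporter line, 5% charcoal-stripped FBS; 5 hr pre-incubation, compound (DMSO) 24 hr at 37 C/5% CO2; ONE-Glo 30 min RT; luminescence read-out.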
The target of test [14] is Cytochrome P450 2D6 (Homo sapiens) (UniProt P10635). Put plainly: Cytochrome P450 Family 2 Subfamily D Member 6 (CYP2D6) small molecule antagonists: luciferase reporter qHTS assay (AID 1671196). Further: nearly all actives have a fitted effect of over 50% in size. Further: potency means the concentration at half of the fitted maximal effect. The method in brief:
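Luminogenic proluciferin substrate, CYP2D6 enzyme; 10 min RT preincubation with compound, NADPH regeneration system added, 1 h RT. Stop/detection reagent, 20 min RT, luminescence read (RLU). Signal proportional to CYP activity.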
Background: In a reporter assay the amount or activity of a reporter protein is the signal.

Test [15] deals with Nuclear receptor subfamily 1 group I member 2 (Rattus norvegicus) (UniProt Q9R1A7). The experiment in a line: Rat pregnane X receptor (rPXR) activation by small molecules, qHTS assay (AID 1346983). Further: nearly all actives have a fitted effect of over 20% in size. Particulars: rPXR luciferase reporter cells, One-Glo luminescence, 24 h; max activation: stronger effect = higher value. The method, boiled down:
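Cell-based rPXR activation assay: rPXR cells, 2,000 per well, rested 5hr at 37 C, then exposed to compounds in DMSO for 24 hr at 37 C. Luciferase activity read by One-Glo luminescence after 30 min at room temperature.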

The target in test [16] is Nuclear receptor subfamily 1 group I member 2 (Homo sapiens) (UniProt O75469). The experiment in a line: CYP3A4 induction through human pregnane X receptor (PXR) by small molecules, qHTS assay (AID 1346984). Further: nearly all actives have a fitted effect of over 40% in size. The method in brief:
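HepG2-derived DPX-2 line carrying PXR plus a CYP3A4-promoter luciferase reporter; cells plated 5 hr, compound-exposed 24 hr at 37C. CYP3A4 activity probed with 3uM (final) Luciferin-IPA for 3hr, then luciferase read after One-Glo.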

Test [17] shares this target. Put plainly: Human pregnane X receptor (PXR) activation by small molecules, qHTS assay (AID 1346985). Further: nearly all actives have a fitted effect of over 40% in size. The method in brief: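 DPX-2 cells (HepG2 co-transfected with a PXR response element and a CYP3A4-promoter luciferase construct) were seeded at 2,000 per well, rested 5 hr at 37C, then exposed to DMSO-dissolved compounds for 24 hr. Activation was read as luciferase luminescence.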

Test [18] concerns the target Progesterone receptor (Homo sapiens) (UniProt P06401). Put plainly: qHTS assay to identify small molecule agonists of the progesterone receptor (PR) signaling pathway (AID 1346784; calls by dose curve; further: nearly all actives have a fitted effect of over 30% in size). The method in brief: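 PR-UAS-bla HEK 293T cells (beta-lactamase reporter under UAS) in 2% charcoal-stripped FBS, dosed with 23 nL compound after 6 hr, incubated 16hr at 37C. LiveBLAzer B/G FRET substrate added, fluorescence read after 2 hours.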

The target is the same in test [19]. Put plainly: qHTS assay to identify small molecule antagonists of the progesterone receptor (PR) signaling pathway (AID 1346795; active means well fitted inhibition curve with a large enough effect in the signal ratio in the repeat runs, not every such curve was filed as active; the % refers to the signal ratio; further: potency means the concentration at half of the fitted maximal effect). The method, boiled down:
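PR-UAS-bla HEK293T cells with beta-lactamase reporter under UAS control, in 2% charcoal-stripped FBS, treated with compounds plus 1 nM promegestone (R5020, final) for 16 hr at 37C. Read-out: FRET beta-lactamase substrate fluorescence after 2 hr at room temperature.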

A short description of test [20]: qHTS assay to identify small molecule agonists of the progesterone receptor (PR) signaling pathway - cell viability counter screen (AID 1346799; calls by dose curve; further: nearly all actives have a fitted effect of over 45% in size; further: potency means the concentration at half of the fitted maximal effect). The method, boiled down: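 Counter screen in the PR-UAS-bla HEK293T wells (2% charcoal-stripped FBS, 16 h compound exposure at 37 C) after the bla read. CellTiter-Glo added, 30 min at room temperature, luminescence read as cell viability.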
On the % scale 0 is the no-effect control and ±100 the full control effect.

Sequence of Thyrotropin-releasing hormone receptor (Homo sapiens) (P34981 whole entry, looked up): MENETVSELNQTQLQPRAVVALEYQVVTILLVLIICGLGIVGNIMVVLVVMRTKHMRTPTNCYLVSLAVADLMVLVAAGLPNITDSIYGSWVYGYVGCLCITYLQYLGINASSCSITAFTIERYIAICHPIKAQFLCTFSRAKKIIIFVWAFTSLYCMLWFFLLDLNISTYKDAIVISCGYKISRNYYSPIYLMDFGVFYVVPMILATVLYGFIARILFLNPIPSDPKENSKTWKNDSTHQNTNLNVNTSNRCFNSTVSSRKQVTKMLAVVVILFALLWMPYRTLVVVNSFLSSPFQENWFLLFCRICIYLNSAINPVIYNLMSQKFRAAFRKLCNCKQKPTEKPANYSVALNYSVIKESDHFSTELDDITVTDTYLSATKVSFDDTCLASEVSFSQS
Sequence of Nuclear receptor subfamily 1 group I member 2 (Homo sapiens) (O75469 whole entry, looked up): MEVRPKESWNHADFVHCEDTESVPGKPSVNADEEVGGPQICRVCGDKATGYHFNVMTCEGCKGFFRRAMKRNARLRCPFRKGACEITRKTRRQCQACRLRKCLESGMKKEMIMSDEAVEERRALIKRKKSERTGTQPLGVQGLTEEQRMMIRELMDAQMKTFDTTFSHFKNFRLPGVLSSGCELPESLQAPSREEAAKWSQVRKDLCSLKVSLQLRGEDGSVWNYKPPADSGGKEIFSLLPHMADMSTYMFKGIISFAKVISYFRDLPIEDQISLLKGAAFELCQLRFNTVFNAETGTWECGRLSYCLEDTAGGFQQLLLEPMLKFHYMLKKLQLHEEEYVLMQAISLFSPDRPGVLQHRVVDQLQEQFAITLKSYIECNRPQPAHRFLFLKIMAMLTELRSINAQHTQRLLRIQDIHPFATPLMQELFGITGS
Sequence of Cytochrome P450 2D6 (Homo sapiens) (P10635 whole entry, looked up): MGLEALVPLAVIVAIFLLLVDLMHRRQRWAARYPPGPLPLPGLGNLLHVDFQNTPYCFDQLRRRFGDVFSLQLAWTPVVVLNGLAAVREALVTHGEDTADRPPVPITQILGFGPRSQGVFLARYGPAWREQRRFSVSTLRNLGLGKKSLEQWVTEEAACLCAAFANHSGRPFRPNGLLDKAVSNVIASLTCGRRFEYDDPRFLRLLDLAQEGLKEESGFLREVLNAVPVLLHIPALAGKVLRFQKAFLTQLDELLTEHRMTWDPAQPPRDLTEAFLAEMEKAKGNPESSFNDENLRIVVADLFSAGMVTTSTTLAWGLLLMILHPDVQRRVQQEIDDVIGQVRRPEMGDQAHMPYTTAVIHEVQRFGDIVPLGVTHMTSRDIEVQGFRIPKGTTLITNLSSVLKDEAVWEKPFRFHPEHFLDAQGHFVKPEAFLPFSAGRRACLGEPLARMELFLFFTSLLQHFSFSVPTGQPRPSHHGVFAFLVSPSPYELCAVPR
Sequence of Progesterone receptor (Homo sapiens) (P06401 whole entry, looked up): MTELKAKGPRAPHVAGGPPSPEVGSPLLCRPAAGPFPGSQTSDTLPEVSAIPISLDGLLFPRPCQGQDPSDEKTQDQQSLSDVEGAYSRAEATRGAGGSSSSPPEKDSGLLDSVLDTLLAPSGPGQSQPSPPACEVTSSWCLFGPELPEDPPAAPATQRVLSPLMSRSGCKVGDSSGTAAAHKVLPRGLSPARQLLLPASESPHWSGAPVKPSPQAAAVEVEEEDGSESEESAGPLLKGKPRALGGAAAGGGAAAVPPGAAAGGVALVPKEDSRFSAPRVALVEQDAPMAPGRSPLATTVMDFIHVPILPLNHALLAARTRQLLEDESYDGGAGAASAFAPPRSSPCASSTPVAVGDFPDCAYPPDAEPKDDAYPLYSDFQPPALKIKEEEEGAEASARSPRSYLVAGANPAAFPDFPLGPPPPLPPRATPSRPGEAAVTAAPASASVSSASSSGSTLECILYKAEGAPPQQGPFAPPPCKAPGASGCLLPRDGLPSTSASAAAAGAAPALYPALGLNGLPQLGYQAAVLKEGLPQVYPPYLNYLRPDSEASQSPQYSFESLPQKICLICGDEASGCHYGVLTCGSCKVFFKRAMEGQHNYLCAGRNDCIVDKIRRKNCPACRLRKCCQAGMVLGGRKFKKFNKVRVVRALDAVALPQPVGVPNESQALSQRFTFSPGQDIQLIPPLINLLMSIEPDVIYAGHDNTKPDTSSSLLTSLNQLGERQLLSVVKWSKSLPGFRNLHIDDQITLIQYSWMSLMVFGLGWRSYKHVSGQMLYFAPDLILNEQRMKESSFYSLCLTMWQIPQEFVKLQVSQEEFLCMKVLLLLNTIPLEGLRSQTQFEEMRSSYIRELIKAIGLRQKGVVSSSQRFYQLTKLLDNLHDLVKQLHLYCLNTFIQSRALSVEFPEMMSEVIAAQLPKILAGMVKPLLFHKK
Sequence of Nuclear receptor subfamily 1 group I member 2 (Rattus norvegicus) (Q9R1A7 whole entry, looked up): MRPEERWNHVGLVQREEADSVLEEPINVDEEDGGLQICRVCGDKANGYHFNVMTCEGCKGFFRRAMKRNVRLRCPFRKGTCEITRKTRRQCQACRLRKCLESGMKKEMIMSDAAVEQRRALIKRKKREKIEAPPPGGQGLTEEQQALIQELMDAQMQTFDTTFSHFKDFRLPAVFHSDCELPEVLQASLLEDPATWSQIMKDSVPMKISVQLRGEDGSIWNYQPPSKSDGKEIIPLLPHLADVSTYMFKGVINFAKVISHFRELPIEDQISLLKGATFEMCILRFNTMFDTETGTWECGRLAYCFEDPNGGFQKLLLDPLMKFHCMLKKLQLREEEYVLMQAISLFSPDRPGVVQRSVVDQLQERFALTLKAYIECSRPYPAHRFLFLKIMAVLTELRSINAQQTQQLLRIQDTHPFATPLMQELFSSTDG

For the molecule `CN(C)CCCNCCCN`, the Potency entry in [1], in [2], in test [3], in [4], in [7] and in test [8] was “inactive” in each case. Besides, the Potency result in [10], in test [11], in [12] and in test [13] was “inactive” throughout. In addition, the result in test [5], in test [6] and in test [9] was inactive. For the same molecule, the Potency in test [14] is 70.7 µM (active).

As to `Cn1c(NCCN(CCO)CCCc2ccc([N+](=O)[O-])cc2)cc(=O)n(C)c1=O`, the Potency result in [1], in test [2], in test [3], in test [4], in [7] and in test [8] was “inactive” throughout. The Potency result in [10], in test [11], in test [13], in [16] and in test [17] was “inactive” throughout. Moreover, the molecule was called inactive in test [5] and in test [6]. In addition, in test [15], the max activation was -2.3%.

For the molecule `Cc1ccc(C(N)=O)cc1N`, the call in test [18], in test [5] and in test [9] was inactive. For the same molecule, the Potency entry in test [19], in [2], in test [20], in test [3], in test [4] and in test [8] was “inactive” in each case. For the same molecule, the Potency result in test [10], in test [11], in test [13] and in [14] was “inactive” throughout.

Turning to `O=C(O)/C=C/c1cnc[nH]1`, the molecule was classed as inactive in test [18], in test [5] and in [6]. Also, the Potency result in test [19], in [2], in test [20], in test [3], in test [7] and in [8] was “inactive” throughout. The Potency entry in [10], in [11], in test [12] and in test [13] was “inactive” throughout.

With `O=C1[C@H](CC[C@H](O)c2ccc(F)cc2)[C@@H](c2ccc(O)cc2)N1c1ccc(F)cc1`, the Potency result in test [1], in test [3], in test [4], in test [8], in [11] and in test [16] was “inactive” throughout. The Potency result in test [17] is “inactive”. The Potency in [19] is 23.7 µM (active); in [10], 29.8 µM (active); in test [13] it was 29.8 µM (active); in [14], 30.9 µM (active). Besides, the result in test [5] and in test [9] was inactive. The max activation in [15] is -2.85%.

Regarding `CC(C)c1cccc(C(C)C)c1NC(=O)NS(=O)(=O)c1cc(C(C)(C)O)co1`, the molecule was classed as inactive in test [18], in test [5] and in test [9]. Moreover, the Potency result in test [19], in [2], in test [3], in test [4], in test [8] and in test [10] was “inactive” in each case. Moreover, the Potency entry in test [11], in test [12], in [13] and in test [14] was “inactive” throughout.

`O=C1c2cccc(O)c2C(=O)c2c(O)cc(CO)cc21`: the result in test [18], in test [5], in test [6] and in test [9] was inactive. The Potency entry in test [2], in test [20], in test [3], in test [4], in test [7] and in [10] was “inactive” throughout. For the same molecule, the Potency result in test [11] and in [14] was “inactive” each time. The Potency in test [8] is 38.6 µM (active); in [13] it was 8.63 µM (active).

Regarding `Nc1nc(CC(=O)O)cs1`, the Potency result in test [3], in test [4], in test [7], in test [8], in test [10] and in [11] was “inactive” throughout. In addition, the Potency result in test [12] and in test [13] was “inactive” each time. Moreover, the outcome in [5], in test [6] and in [9] was inactive. The Potency in [14] is 28.3 µM (active).

Turning to `NCCCOCCOCCOCCCN`, the molecule was classed as inactive in test [18], in [5], in [6] and in test [9]. The values for the Potency in test [2], in [20] and in test [14] were 9.69 µM (active), 8.63 µM (active) and 20 µM (active), respectively. Also, the Potency result in test [3], in test [7], in test [8], in test [11] and in test [12] was “inactive” in each case.

As to `CCOc1nc2cccc(C(=O)O)c2n1Cc1ccc(-c2ccccc2-c2nn[nH]n2)cc1`, the result in [18] and in [5] was inactive. Besides, the Potency entry in test [19], in test [20], in test [3], in test [4], in [8] and in test [10] was “inactive” throughout. The Potency entry in test [11] and in [13] was “inactive” throughout. Moreover, the max activation in test [15] is -0.587%.

Take `CCC(C)N(C)C(=O)c1cc2ccccc2c(-c2ccccc2Cl)n1` (stereo unspecified): the molecule was called inactive in test [18], in [5], in [6] and in test [9]. Further, the Potency entry in [2], in [3], in test [4], in test [7], in test [11] and in test [14] was “inactive” in each case. For the same molecule, the Potency in test [13] was 0.498 µM (active).
